In the supplement of paper PMC13380429:

Test system: Vero E6 infected with SARS-CoV-2
Experiment: inhibition of SARS-CoV-2 cytopathic effect; higher = more antiviral protection, active = above 15
Details: 48 h

Measured: inhibition of SARS-CoV-2 cytopathic effect

CC(=O)CC(=O)O [lithium-acetoacetate]
inactive: 1 nM -0.56% | 8.33 nM -0.05% | 100 nM 1.48% | 833.33 nM 1.82% | 10000 nM 0.27%

NC(N)=Nc1nc(CSCC/C(N)=N/S(N)(=O)=O)cs1 [famotidine]
inactive: 1 nM -4.18% | 8.33 nM -3.04% | 100 nM 2.88% | 833.33 nM 4.59% | 10000 nM -0.5%

CS(=O)(=O)c1ccc(-c2nnc(/C=C/c3nnc(-c4ccc(C#N)cc4)o3)n2-c2ccccc2Cl)nc1
inactive: 1 nM 0.69% | 8.33 nM 0.31% | 100 nM -0.3% | 833.33 nM -2.5% | 10000 nM 2.17%

NC(=O)NC1NC(=O)NC1=O (stereo not given) [allantoin]
inactive: 1 nM -0.84% | 8.33 nM -1.51% | 100 nM -2.49% | 833.33 nM -1.11% | 10000 nM 1.18%

CC[C@H](C)C[C@H](C)CCCCCCCCC(=O)N[C@H]1C[C@@H](O)[C@@H](NCCN)NC(=O)[C@@H]2[C@@H](O)CCN2C(=O)[C@H]([C@H](O)CCN)NC(=O)[C@H]([C@H](O)[C@@H](O)c2ccc(O)cc2)NC(=O)[C@@H]2C[C@@H](O)CN2C(=O)[C@H]([C@@H](C)O)NC1=O [caspofungin]
inactive: 1 nM 0.56% | 8.33 nM 0.765% | 100 nM -1.58% | 833.33 nM 0.425% | 10000 nM 5.37%

CCn1c(-c2nonc2N)nc2cnc(Oc3cccc(NC(=O)c4ccc(OCCN5CCOCC5)cc4)c3)cc21
inactive: 1 nM 3.5% | 8.33 nM 0.11% | 100 nM -2.86% | 833.33 nM -4.75% | 10000 nM -5.7%
